Reference: ChEMBL document CHEMBL1157539, “Thousands of chemical starting points for antimalarial lead identification” (Nature, 2010)

System: Plasmodium falciparum
Test: GSK_TCMDC: Inhibition of Plasmodium falciparum 3D7 in whole red blood cells, using parasite LDH activity as an index of growth. Test compounds present at 2uM
Format: functional

| SMILES | Inhibition [%] |
| --- | --- |
| O=C(O)C(F)(F)F.O=S(=O)(NCCN1CCCC1)c1ccc(-c2ccc(CNCc3ccccc3)cc2)s1 | 94 |
| CCNc1cc(C(=O)N[C@@H](Cc2ccccc2)[C@H](O)CN[C@H](C)c2ccccc2)cc(N2CCCC2=O)c1 | 97 |
| O=C(Nc1ccc(F)c([N+](=O)[O-])c1)Nc1cc(C(F)(F)F)ccc1Cl | 100 |
| CCN(CCCN1CCCC1)c1cc(C)nc(Nc2ccc(Cl)cc2)n1.O=C(O)C(=O)O | 100 |
| CS(=O)(=O)c1ccc(CCNCc2ccc(-c3ccc(CN(C(=O)C4CC(=O)c5ccccc54)C4CCN(Cc5ccccc5)CC4)cc3)nc2)cc1.O=C(O)C(F)(F)F (configuration not stated) | 100 |
| CCN1CCCC(CNC(=O)/C(=C/C=C/c2cc3cc(Cl)c(Cl)cc3[nH]2)OC)C1 (configuration not stated) | 93 |
| CC(CNC(=O)c1cc2c(Cl)cc(Cl)cc2[nH]1)CNc1cc(=O)c2ccccc2[nH]1.O=C(O)C(F)(F)F (configuration not stated) | 97 |
| COc1cc2nc(Cl)nc(Nc3ccncc3)c2cc1OC.Cl | 86 |
| O=C(Nc1cccc(C(F)(F)F)c1)NC1CCN(c2ccnc3ccccc23)CC1.O=C(O)C(F)(F)F | 100 |
| Cc1ccc(/C=C/C(=O)NCCCCCN2CCN(C(=O)Nc3ccc(Cl)c(C(F)(F)F)c3)CC2)cc1 | 93 |
| Cc1cc2c(cc1C(F)(F)F)N(C(=O)Nc1cc(C(=O)NC3CCN(Cc4ccccc4)C3)cc(C(F)(F)F)c1)CC2.Cl (configuration not stated) | 100 |
| O=C(O)C(F)(F)F.c1cc(CNCCN2CCNCC2)cc(-c2cccc(-c3nc4ccccc4[nH]3)c2)c1 | 89 |
